The results in this text go back to PMC4336329 (PLoS ONE, 2015).

Among all 310,000 compounds or so, about 14,000 (4.5%) showed an effect of 50% or more. The effect is printed as a negative number. What follows is part of a selection rich in strong results, with near analogues and random picks from the rest.
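Note: peak tail current of the secondary pulse compared with the same well before compound.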

Sequence of human ether-à-go-go-related gene (hERG) potassium channel (Q12809 whole entry, looked up): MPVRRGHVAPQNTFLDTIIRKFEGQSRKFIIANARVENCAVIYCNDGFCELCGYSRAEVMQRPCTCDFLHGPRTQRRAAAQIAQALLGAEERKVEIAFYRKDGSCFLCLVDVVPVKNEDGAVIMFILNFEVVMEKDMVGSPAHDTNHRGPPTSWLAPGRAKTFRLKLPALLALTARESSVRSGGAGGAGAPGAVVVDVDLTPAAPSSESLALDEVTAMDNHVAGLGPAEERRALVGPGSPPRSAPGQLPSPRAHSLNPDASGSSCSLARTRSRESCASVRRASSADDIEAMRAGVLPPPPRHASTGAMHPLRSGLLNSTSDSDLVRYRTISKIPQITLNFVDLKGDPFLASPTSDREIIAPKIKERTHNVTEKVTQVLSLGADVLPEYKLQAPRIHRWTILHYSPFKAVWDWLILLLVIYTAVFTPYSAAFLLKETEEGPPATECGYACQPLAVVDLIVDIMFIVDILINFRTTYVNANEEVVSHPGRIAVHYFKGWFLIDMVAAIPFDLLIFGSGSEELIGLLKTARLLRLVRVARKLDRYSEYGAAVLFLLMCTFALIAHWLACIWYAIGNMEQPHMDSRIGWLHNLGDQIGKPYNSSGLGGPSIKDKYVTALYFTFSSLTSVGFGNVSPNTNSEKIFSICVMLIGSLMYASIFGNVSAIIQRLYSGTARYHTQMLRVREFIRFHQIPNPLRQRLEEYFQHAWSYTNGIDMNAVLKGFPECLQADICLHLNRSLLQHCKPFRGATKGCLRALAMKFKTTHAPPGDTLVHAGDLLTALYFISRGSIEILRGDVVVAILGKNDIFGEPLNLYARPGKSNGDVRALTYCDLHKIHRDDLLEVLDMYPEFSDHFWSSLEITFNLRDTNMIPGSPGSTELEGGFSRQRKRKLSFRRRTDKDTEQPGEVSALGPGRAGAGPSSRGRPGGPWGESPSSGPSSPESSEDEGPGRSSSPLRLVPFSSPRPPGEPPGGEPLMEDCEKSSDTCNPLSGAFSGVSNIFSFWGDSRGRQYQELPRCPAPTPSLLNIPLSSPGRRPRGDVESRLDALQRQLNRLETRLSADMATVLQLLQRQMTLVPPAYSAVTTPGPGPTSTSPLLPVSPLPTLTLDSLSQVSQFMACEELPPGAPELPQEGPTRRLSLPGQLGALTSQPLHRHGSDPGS

The assay concerns the target human ether-à-go-go-related gene (hERG) potassium channel (human, UniProt Q12809). Nature of the assay: primary screen, population patch clamp on CHO cells stably expressing hERG; higher = less effect of the substance.
On to `CCn1ccnc1CN(C)Cc1cn(C)nc1-c1ccccc1F`, for which the “hERG current change (%, negative = inhibition) at 10uM” value came to 13.2%.

Turning to `Cc1c(CCO)sc[n+]1CC(=O)OC12CC3CC(CC(C3)C1)C2.[Cl-]`, the “hERG current change (%, negative = inhibition) at 10uM” value is given as 19.8%.

With `CCCCN(C)C(=O)c1nc2ccccn2c1CN1CCN(C(=O)c2cccs2)CC1`, the “hERG current change (%, negative = inhibition) at 10uM” value was -51.8%.

Consider `Cc1ccc(C(=O)NCCc2nnc3ccc(SCC(=O)Nc4ccccc4F)nn23)cc1`, for which the “hERG current change (%, negative = inhibition) at 10uM” value is -12.7%.

Turning to `CC(Sc1nnc(Cc2cccs2)n1C1CCCCC1)C(=O)NCc1ccco1` (centres unmarked), the “hERG current change (%, negative = inhibition) at 10uM” value turned out to be -5.59%.

Regarding `O=S(=O)(NCC(c1ccc2c(c1)OCO2)N1CCOCC1)c1ccc(F)cc1` (centres unmarked), the “hERG current change (%, negative = inhibition) at 10uM” value was found to be -6.81%.

Regarding `CCCN(CC(=O)Nc1cccc(Br)c1)CC(=O)Nc1ccc(F)c(F)c1F`, the “hERG current change (%, negative = inhibition) at 10uM” value is on record as -10.1%.

For the molecule `CCOc1ccccc1-c1nnc(CS(=O)(=O)c2ccccc2)o1`, the “hERG current change (%, negative = inhibition) at 10uM” value is given as -52.5%.

`Cc1ccccc1-c1nnc(CS(=O)(=O)c2ccccc2)o1`: the “hERG current change (%, negative = inhibition) at 10uM” value is on record as -19.2%.

Turning to `COc1ccccc1Nc1nc(-c2ccccc2)nc2ccccc12`, the “hERG current change (%, negative = inhibition) at 10uM” value is on record as 23.5%.

Regarding `Cc1cc(C)c2c(C)c(C(=O)Nc3c(C)n(C)n(-c4ccccc4)c3=O)oc2c1`, the “hERG current change (%, negative = inhibition) at 10uM” value came out at -16.7%.

`COc1ccccc1NC(=O)C1=C(C)Nc2nc(CCCO)nn2C1c1ccc2c(c1)OCO2` (centres unmarked): the “hERG current change (%, negative = inhibition) at 10uM” value is recorded as 7.42%.

On to `CCN1CCCC1CNCc1ccccc1OCc1ccc(F)cc1.Cl` (centres unmarked), for which the “hERG current change (%, negative = inhibition) at 10uM” value is given as -65%.

For the molecule `COc1ccc(/C=C2/SC(=O)N(CCNC(=O)C3CCCN3C(=O)c3cccs3)C2=O)cc1` (centres unmarked), the “hERG current change (%, negative = inhibition) at 10uM” value was -22.8%.

For the molecule `COc1cccc(OCC(O)CN2CCOCC2)c1.Cl` (centres unmarked), the “hERG current change (%, negative = inhibition) at 10uM” value was 18.7%.

Consider `CCOC(=O)C1CCN(C(=O)c2cccc(C(=O)N3CCC(C(=O)OCC)CC3)c2)CC1`, for which the “hERG current change (%, negative = inhibition) at 10uM” value is reported as 4.75%.

In the case of `Cc1cccc(CCNC(=O)CCS(=O)(=O)c2cc3c(cc2Cl)NC(=O)CO3)c1`, the “hERG current change (%, negative = inhibition) at 10uM” value is reported as 3.71%.

In the case of `O=C(COC(=O)c1ccc(Br)cc1)Nc1cccnc1Cl`, the “hERG current change (%, negative = inhibition) at 10uM” value came to -3.51%.

In the case of `CCOc1ccc(OCCC(=O)OCC(=O)NCCc2ccc(S(N)(=O)=O)cc2)cc1`, the “hERG current change (%, negative = inhibition) at 10uM” value is given as -4.49%.

As to `CCC(=O)Oc1ccc(C/C(=N\O)c2ccc(O)cc2O)o1`, the “hERG current change (%, negative = inhibition) at 10uM” value came to -8.07%.

On to `CCOC(=O)C1(CCc2ccccc2)CCN(Cc2ccn[nH]2)CC1`, for which the “hERG current change (%, negative = inhibition) at 10uM” value is -72.5%.

For the molecule `COc1ccc2nc3oc(C(=O)N4CCC5(CC4)OCCO5)cc3cc2c1`, the “hERG current change (%, negative = inhibition) at 10uM” value was -16.5%.

In the case of `CCc1ccc(NC(=O)C2CCN(S(=O)(=O)c3ccc4c(c3)NC(=O)C(C)S4)CC2)cc1` (centres unmarked), the “hERG current change (%, negative = inhibition) at 10uM” value came out at 19.2%.

Consider `CC1CCN(c2ccc(C(=O)Nc3ccc4c(c3)OCO4)cc2[N+](=O)[O-])CC1`, for which the “hERG current change (%, negative = inhibition) at 10uM” value worked out at 7.17%.

For `COc1ccc(C2=NN(CCC(=O)NCc3ccc4c(c3)OCO4)C(=O)CC2)cc1`, the “hERG current change (%, negative = inhibition) at 10uM” value is recorded as -18.8%.

For the molecule `CC1CN(c2nn3c(=O)c4ccccc4nc3c3ccccc23)CC(C)O1` (centres unmarked), the “hERG current change (%, negative = inhibition) at 10uM” value is -25.7%.

For the molecule `Cc1cccc(NC(=O)CSc2nc(COc3ccccc3)nc3ccccc23)c1C`, the “hERG current change (%, negative = inhibition) at 10uM” value is recorded as 13.5%.

As to `O=C(Nc1cccc(OCC(=O)N2CCOCC2)c1)c1cccc([N+](=O)[O-])c1`, the “hERG current change (%, negative = inhibition) at 10uM” value is 25.9%.

Regarding `CCOc1ccc(CN2CCCC(CO)(Cc3ccc(F)cc3)C2)cc1` (centres unmarked), the “hERG current change (%, negative = inhibition) at 10uM” value is -62%.

As to `COc1ccc(S(=O)(=O)N(C)CC(=O)NCc2ccc3c(c2)OCO3)cc1`, the “hERG current change (%, negative = inhibition) at 10uM” value turned out to be -8.31%.

Turning to `CC(CN1CCC(O)CC1)c1ccccc1` (centres unmarked), the “hERG current change (%, negative = inhibition) at 10uM” value came to 10.6%.

In the case of `NC(=O)C1CCN(C2=C(NS(=O)(=O)c3ccccc3)C(=O)c3ccccc3C2=O)CC1`, the “hERG current change (%, negative = inhibition) at 10uM” value came out at -13.9%.

Consider `Cc1ccc(CN2CC(C(=O)N3CC(C)CC(C)C3)CC2=O)cc1` (centres unmarked), for which the “hERG current change (%, negative = inhibition) at 10uM” value was determined as -6.13%.

`COc1ccc(-c2nnc(OC)c3ccccc23)cc1`: the “hERG current change (%, negative = inhibition) at 10uM” value is -7.99%.

On to `COc1cccc(NC(=O)CN(c2ccc3c(c2)OCO3)S(C)(=O)=O)c1`, for which the “hERG current change (%, negative = inhibition) at 10uM” value came out at 3.07%.

Regarding `COc1ccc2nc(SCC(=O)NCCc3ccccc3)[nH]c2c1`, the “hERG current change (%, negative = inhibition) at 10uM” value was -21.6%.

On to `O=C(C1CCN(c2ncnc3c2nc2n3CCCCC2)CC1)N1CCN(c2cccc(Cl)c2)CC1`, for which the “hERG current change (%, negative = inhibition) at 10uM” value turned out to be -36.7%.

For `Cc1ccc(C(C)(C)NC(=O)C2CCC(=O)N(CC3CCCCC3)C2)cc1` (centres unmarked), the “hERG current change (%, negative = inhibition) at 10uM” value is reported as 3.82%.

`COc1ccc(C(=O)Nc2ccc(NC(C)=O)cc2)cc1S(=O)(=O)N1CCCCC1C` (centres unmarked): the “hERG current change (%, negative = inhibition) at 10uM” value was 1.47%.

With `CC(C)Cn1nc(C(=O)OCC(=O)NCC(F)(F)F)c2ccccc2c1=O`, the “hERG current change (%, negative = inhibition) at 10uM” value is listed as -78.2%.

Regarding `COc1ccc(C2CC(=O)C(C=NCCN3CCN(C(C)=O)CC3)=C(O)C2)cc1` (centres unmarked), the “hERG current change (%, negative = inhibition) at 10uM” value is -1.68%.

With `COc1ccc2c(c1)c(C(=O)N/N=C/c1ccc(OC)c(OC)c1)c(C)n2C`, the “hERG current change (%, negative = inhibition) at 10uM” value was determined as -39.2%.

`Cn1c(=O)c2[nH]c(-c3ccc(S(=O)(=O)O)cc3)nc2n(C)c1=O.O`: the “hERG current change (%, negative = inhibition) at 10uM” value is on record as 10.2%.

Turning to `COc1ccc(NC(=O)CSc2n[nH]c(-c3ccco3)n2)cc1`, the “hERG current change (%, negative = inhibition) at 10uM” value is -2.42%.
